# Screens (PubChem)
# An excerpt weighted towards active compounds, which were near 2% of everything screened.
# ABCB6 inh MLPCN: human ABCB6 transporter inhibition; fluorescence ratio to DMSO, % at 10 µM; Q9NP58; K562-ABCB6 porphyrin accumulation, flow cytometry, 1 h; hits give low values; 360,000 tested, 0.19% active; AID 602162;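 active = fluorescence ratio to DMSO below 75%, the collection mean minus 3 SD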;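 note: signal is porphyrin accumulated inside mitochondria; 100% equals median channel fluorescence of DMSO control wells; lower ratio means ABCB6 inhibition with less porphyrin fluorescence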
# PG9 Ab binder: binds the HIV-1 gp120 antibody PG9. TR-FRET gp120-PG9 antibody binding. inhibition, % at 6.7 µM. 360,000 tested, 0.43% active. AID 624416; in the data active = inhibition above about 8.5%
# Rev-erbA mod: modulators of human Rev-erb alpha DNA binding; P20393; Rev-erbα–FITC-DNA binding, fluorescence polarization, 90 min; activity, % at 10 µM; 370,000 tested, 0.79% active; AID 1259318;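 active = activity above about 14%, limit read from the data; passing the limit was not always enough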;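 note: 0% = DMSO wells with 35 nM protein and 100% = DMSO wells with 750 nM protein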
# Target sequence (P20393 whole entry, looked up): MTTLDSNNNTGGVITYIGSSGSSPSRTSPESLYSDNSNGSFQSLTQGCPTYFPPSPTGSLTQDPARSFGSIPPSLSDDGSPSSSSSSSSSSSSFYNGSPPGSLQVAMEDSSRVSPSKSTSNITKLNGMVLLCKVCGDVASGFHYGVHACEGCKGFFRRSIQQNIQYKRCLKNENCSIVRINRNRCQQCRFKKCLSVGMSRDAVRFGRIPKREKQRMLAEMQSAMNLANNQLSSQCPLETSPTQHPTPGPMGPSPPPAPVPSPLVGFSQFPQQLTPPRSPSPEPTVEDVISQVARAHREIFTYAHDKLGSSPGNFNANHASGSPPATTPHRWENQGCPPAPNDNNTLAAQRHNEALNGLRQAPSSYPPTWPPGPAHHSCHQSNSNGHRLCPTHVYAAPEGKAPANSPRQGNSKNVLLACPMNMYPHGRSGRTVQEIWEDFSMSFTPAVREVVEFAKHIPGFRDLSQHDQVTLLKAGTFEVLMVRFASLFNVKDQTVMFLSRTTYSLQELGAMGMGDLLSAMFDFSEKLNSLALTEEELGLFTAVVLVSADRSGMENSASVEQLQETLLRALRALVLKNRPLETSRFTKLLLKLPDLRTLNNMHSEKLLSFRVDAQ
# Granule exo inh: lytic granule exocytosis inhibition; AID 651702; TALL-104 LAMP-1 surface exposure, flow cytometry; cells stimulated with thapsigargin and PMA; 360,000 tested, 0.66% active; inhibition, % at 10 µM;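 active = inhibition above about 55%, limit read from the data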
# VLA-4 inh: inhibition in a human VLA-4 binding assay | 330,000 tested, 0.2% active | AID 2557 | P13612 | VLA-4 expressing cells, ligand binding flow cytometry | inhibition, % (about 7 µM as worked out from the volumes in the protocol); in the data active = inhibition above about 50%
# Rev-erbA confirm: confirmation of modulators of human Rev-erb alpha DNA binding | 3,000 tested, 61% active | shares compounds with Rev-erbA mod | activation, % at 25 µM | Rev-erb alpha FITC-DNA binding, fluorescence polarization, 90 min;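 active = activation at or above a set limit, or at least 3 SD above the negative control mean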;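 note: 0% = 35 nM protein with DMSO and 100% = 750 nM protein high control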
# RORg DNA counter: affects RORgamma DNA binding in a Rev-erb alpha counter-screen; IC50, µM; purified RORgamma protein-FITC-DNA binding, fluorescence polarization; 910 tested, 8% active; shares compounds with Rev-erbA mod; AID 1259320;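 active = Compounds whose fitted half-maximal concentration for disrupting protein-DNA binding is below 10 micromolar; the record names Rev-erb in its text, so the target is in doubt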
# * marks the source's active call; other numbers are inactive results; i = inactive; / = no result shown.
SMILES,ABCB6 inh MLPCN,PG9 Ab binder,Rev-erbA mod,Granule exo inh,VLA-4 inh,Rev-erbA confirm,others
CCCCCCCCN1C(=O)[C@@H](CC(=O)NCc2ccc(C)o2)C[C@@]2(C(=O)OC)C1=C[C@H](C(C)C)O[C@@H]2C1CC1,/,/,-6.2,/,/,/,
CC(=O)N1CCCc2cc(S(=O)(=O)N3CCCC(C(=O)N4CCN(c5cc(C)ccc5C)CC4)C3)ccc21 (configuration not stated),104.0,-0.7,17.3*,3.7,-3.3,17.9*,
CC(=O)CC[C@H]1CC[C@]2(CCCN(C(=O)C3CCCC3)C2)O1,/,/,-4.7,/,/,/,
CCN(CC)C(=O)CSc1nc(C)cc(-c2cccs2)c1C#N,89.0,0.4,77.8*,5.4,13.1,50.6*,RORg DNA counter=>40
CCCCCCCCN1CCS(=O)(=O)N(Cc2ccc(F)cc2)C(C(=O)OC)C1 (configuration not stated),/,/,2.9,/,/,/,
C=CCN1C=C(C(=O)OCC)C(=O)CC1,/,-1.0,-6.9,/,/,/,
CCN(CC)CCCNC(=O)C1(N[C@@H](Cc2c[nH]c3ccccc23)C(=O)NCC(OC)OC)CCCCC1,/,/,-6.1,/,/,/,
COc1ccc(CN2CCC(CNC(=O)NCc3ccccc3)CC2)cc1,/,/,0.3,/,/,/,
CCC(=O)c1ccc(N2CCN(S(=O)(=O)c3ccccc3)CC2)c(F)c1,94.0,-2.6,22.7*,6.1,8.9,45.8*,RORg DNA counter=>40
CN(C)/C=C/c1oc2ccc(O)cc2c1[N+](=O)[O-],95.0,-26.9,37.1*,0.1,-4.3,17.2,
COc1ccc(OC)c(NC(=O)CN(c2ccc(C)cc2)S(=O)(=O)c2c(C)n[nH]c2C)c1,97.0,-2.5,-2.2,21.2,-5.1,/,
O=S(=O)(c1ccccc1)c1nc(-c2ccc(F)cc2)oc1NCC1CCCO1 (configuration not stated),92.0,0.8,-0.9,-2.3,5.1,/,
CNc1oc(-c2ccc(F)cc2)nc1S(=O)(=O)c1ccccc1,98.0,5.3,34.4*,1.7,1.7,1.6,
C#CCNC(=O)C[C@H]1C[C@@]2(C(=O)OC)C(=C[C@H](C(C)C)O[C@@H]2C2CC2)N(Cc2ccc3c(c2)OCO3)C1=O,/,/,0.9,/,/,/,
COC(=O)C1=C(C)N(C)C(=NCc2cc(OC)c(OC)c(OC)c2)NC1c1cccc(F)c1 (configuration not stated),/,-0.2,-4.2,/,/,/,
O=S(=O)(N1CCCCC1)N1CCN(CC(O)COc2ccc3cc(Br)ccc3c2)CC1 (configuration not stated),94.0,12.4*,99.7*,3.7,-1.8,49.1*,RORg DNA counter=i
Cc1ccn2c(NC3CCCCC3)c(-c3ccc(SC4CCCCC4)cc3)nc2c1,99.0,3.6,32.8*,-0.8,/,14.7*,
CCCOc1cc(N(CC)CC)ccc1/C=C(/C#N)c1nc2ccc(C)cc2[nH]1,836.0,-0.7,31.8*,0.3,i,40.8*,
Cc1ccc(C(=O)Nc2cccc(C(F)(F)F)c2)cc1NC(=O)c1nccn1C,98.0,-2.7,20.2*,-2.2,-4.3,22.7*,RORg DNA counter=>40
CCOc1ccc2[nH]c3c(=O)n(CCC4=CCCCC4)cnc3c2c1,100.0,-1.6,19.4*,-1.8,-7.3,-0.5,
O=C1c2ccccc2S(=O)(=O)N1CCCN1C(=O)c2ccccc2S1(=O)=O,97.0,0.8,-7.3,-11.2,/,/,
CCOc1cccc(C2C(C(=O)c3ccc(C)o3)=C(O)C(=O)N2Cc2ccncc2)c1 (configuration not stated),264.0,4.5,10.4,2.9,8.4,/,
CCOC(=O)C(=CNc1nc2ccc(C(=O)OCC)cc2s1)C(=O)OCC,101.0,1.3,34.5*,2.3,20.2,19.4*,
CCCc1c(C(=O)N/N=C/c2ccc(C)o2)nnn1-c1nonc1N,91.0,1.9,-3.7,-0.8,/,/,
Cc1ccc(NC(=S)Nc2ccc(S(=O)(=O)N3CCOCC3)cc2)cc1S(=O)(=O)N1CCOCC1,95.0,-0.7,16.6*,0.7,10.9,-4.8,
SMILES,ABCB6 inh MLPCN,PG9 Ab binder,Rev-erbA mod,Granule exo inh,VLA-4 inh,Rev-erbA confirm,others
CC(=O)c1sc2c(c1OC(=O)c1ccc(Cl)cc1)c(=O)n(-c1ccccc1)c(=S)n2-c1ccccc1,89.0,-0.6,44.7*,12.0,/,10.0,
c1ccc(-c2c[nH]c3cccc(C4CCCCC4)c23)cc1,/,/,5.0,/,/,/,
CC(=O)CCc1oc2ccc([N+](=O)[O-])cc2c1-c1ccc(C)o1,102.0,-2.2,5.9,11.1,19.9,/,
COc1cc(N2N=C(c3ccccc3)CC2c2ccccc2)c(C=O)cc1C=O (configuration not stated),144.0,1.0,107.0*,51.1,-4.3,74.9*,RORg DNA counter=>40
c1ccc(-c2oc3ncnc(NCCCn4ccnc4)c3c2-c2ccccc2)cc1,104.0,/,/,40.0,27.6,/,
O=[N+]([O-])c1ccc(OCn2cncn2)cc1,90.0,-2.5,4.4,-0.7,-7.3,/,
C[C@H]1[C@@H](NC(=O)c2ccc(C(F)(F)F)cc2)CC[C@@]23CCCN2C(=O)CCC[C@@H]13,/,/,-2.6,/,/,/,
